# Measurements reported in the supplement of paper PMC4022240.
# ± gives the standard deviation.
# T1: HaloTag-ATRX ADD domain (163-292)
# T1 chain: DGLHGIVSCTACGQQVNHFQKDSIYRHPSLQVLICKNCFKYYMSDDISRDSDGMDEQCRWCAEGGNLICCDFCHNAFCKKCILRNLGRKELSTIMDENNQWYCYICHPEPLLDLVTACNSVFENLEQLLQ
# Key:
# Assay in all cases: peptide microarray binding signal (635 nm), min-max normalized on array (fraction of array maximum); higher = stronger binding
# Conditions in all cases: peptide region: H3 5-17
# [1] = biological target: T1, HaloTag-ATRX ADD domain (163-292)
# Outline: (§1)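 Two probe formats were used for 1 h at 4°C: biotin-labelled HaloTag reader fusions (10 nM to 1 μM) with streptavidin-Alexa Fluor 647, and rabbit histone antibodies (1:10,000 to 1:2,000) with anti-rabbit Alexa 647. Both were applied to nitrocellulose arrays of histone 13-mer peptide–cellulose conjugates printed in triplicate with a Cy3 tracer and blocked overnight at 4°C. Signal was read at 635 nm and misprints at 532 nm on an Axon GenePix 4000B. Binding signal is expressed as the triplicate-spot mean intensity, min-max scaled for each library.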
# [2] = biological target: HaloTag-ING2 PHD (mouse Ing2 200-280)
# Outline: as §1
# [3] = biological target: anti-H3K4me3 antibody ab8580
# Outline: as §1
# [4] = biological target: anti-H3K9me3 antibody ab8898
# Outline: as §1
# [5] = peptide modifications: H3R8cit H3S10ph, binder concentration: 1:2,000 dilution
# [6] = peptide modifications: H3R8cit H3S10ph, binder concentration: 1:10,000 dilution
# [7] = peptide modifications: H3R8cit H3T11ph, binder concentration: 1:2,000 dilution
# [8] = peptide modifications: H3R8cit H3T11ph, binder concentration: 1:10,000 dilution
# [9] = peptide modifications: H3K9me3 H3T11ph, binder concentration: 1:2,000 dilution
# [10] = peptide modifications: H3K9me3 H3T11ph, binder concentration: 1:10,000 dilution
# [11] = peptide modifications: H3K9me3 H3K14me1, binder concentration: 1:2,000 dilution
# [12] = peptide modifications: H3K9me3 H3K14me1, binder concentration: 1:10,000 dilution
# [13] = peptide modifications: H3R8me1, binder concentration: 1:2,000 dilution
# [14] = peptide modifications: H3R8me1, binder concentration: 1:10,000 dilution
# [15] = peptide modifications: H3R8cit H3K9me3, binder concentration: 1:2,000 dilution
# [16] = peptide modifications: H3R8cit H3K9me3, binder concentration: 1:10,000 dilution
# [17] = peptide modifications: H3K9me3 H3S10ph, binder concentration: 1:2,000 dilution
# [18] = peptide modifications: H3K9me3 H3S10ph, binder concentration: 1:10,000 dilution
# [19] = peptide modifications: H3K9me3 H3K14me3, binder concentration: 1:2,000 dilution
# [20] = peptide modifications: H3K9me3 H3K14me3, binder concentration: 1:10,000 dilution
# [21] = peptide modifications: H3K9me3 H3K14me2, binder concentration: 1:2,000 dilution
# [22] = peptide modifications: H3K9me3 H3K14me2, binder concentration: 1:10,000 dilution
# [23] = peptide modifications: H3R8cit H3K9me1, binder concentration: 1:2,000 dilution
# [24] = peptide modifications: H3R8cit H3K9me1, binder concentration: 1:10,000 dilution
binder,measurement,setting,value
QTARKSTGGKAPR [H3 5-17 Q T A Rcit K Sph T G G K A P R],peptide microarray binding signal,"[1]; peptide modifications: H3R8cit H3S10ph, binder concentration: 50 nM",0.00417 ± 0.00041
same,peptide microarray binding signal,"[1]; peptide modifications: H3R8cit H3S10ph, binder concentration: 500 nM",0.0107 ± 0.0011
same,peptide microarray binding signal,"[2]; peptide modifications: H3R8cit H3S10ph, binder concentration: 10 nM",0.00949 ± 0.0015
same,peptide microarray binding signal,"[2]; peptide modifications: H3R8cit H3S10ph, binder concentration: 100 nM",0.0187 ± 0.0059
same,peptide microarray binding signal,[3]; [5],0.00211 ± 0.00036
same,peptide microarray binding signal,[3]; [6],0.00194 ± 0.00019
same,peptide microarray binding signal,[4]; [5],0.00183 ± 0.00048
same,peptide microarray binding signal,[4]; [6],0.00133 ± 7.9e-05
QTARKSTGGKAPR [H3 5-17 Q T A Rcit K S Tph G G K A P R],peptide microarray binding signal,"[1]; peptide modifications: H3R8cit H3T11ph, binder concentration: 50 nM",0.00404 ± 0.00028
same,peptide microarray binding signal,"[1]; peptide modifications: H3R8cit H3T11ph, binder concentration: 500 nM",0.0123 ± 0.0011
same,peptide microarray binding signal,"[2]; peptide modifications: H3R8cit H3T11ph, binder concentration: 10 nM",0.0179 ± 0.0072
same,peptide microarray binding signal,"[2]; peptide modifications: H3R8cit H3T11ph, binder concentration: 100 nM",0.0242 ± 0.0054
same,peptide microarray binding signal,[3]; [7],0.00285 ± 4.3e-05
same,peptide microarray binding signal,[3]; [8],0.002511 ± 2.2e-05
same,peptide microarray binding signal,[4]; [7],0.00142 ± 0.00018
same,peptide microarray binding signal,[4]; [8],0.00115 ± 2e-05
QTARKSTGGKAPR [H3 5-17 Q T A R Kme3 S Tph G G K A P R],peptide microarray binding signal,"[1]; peptide modifications: H3K9me3 H3T11ph, binder concentration: 50 nM",0.00737 ± 0.0032
same,peptide microarray binding signal,"[1]; peptide modifications: H3K9me3 H3T11ph, binder concentration: 500 nM",0.00981 ± 0.0012
same,peptide microarray binding signal,"[2]; peptide modifications: H3K9me3 H3T11ph, binder concentration: 10 nM",0.00352 ± 0.00053
same,peptide microarray binding signal,"[2]; peptide modifications: H3K9me3 H3T11ph, binder concentration: 100 nM",0.00539 ± 0.0012
same,peptide microarray binding signal,[3]; [9],0.00485 ± 0.00012
same,peptide microarray binding signal,[3]; [10],0.00747 ± 0.0029
same,peptide microarray binding signal,[4]; [9],0.215 ± 0.078
same,peptide microarray binding signal,[4]; [10],0.229 ± 0.095
QTARKSTGGKAPR [H3 5-17 Q T A R Kme3 S T G G Kme A P R],peptide microarray binding signal,"[1]; peptide modifications: H3K9me3 H3K14me1, binder concentration: 50 nM",0.00285 ± 0.00016
same,peptide microarray binding signal,"[1]; peptide modifications: H3K9me3 H3K14me1, binder concentration: 500 nM",0.00524 ± 0.00015
same,peptide microarray binding signal,"[2]; peptide modifications: H3K9me3 H3K14me1, binder concentration: 10 nM",0.00406 ± 0.00024
same,peptide microarray binding signal,"[2]; peptide modifications: H3K9me3 H3K14me1, binder concentration: 100 nM",0.0116 ± 0.00073
same,peptide microarray binding signal,[3]; [11],0.00483 ± 0.00038
same,peptide microarray binding signal,[3]; [12],0.00251 ± 9.7e-05
same,peptide microarray binding signal,[4]; [11],0.175 ± 0.043
same,peptide microarray binding signal,[4]; [12],0.0981 ± 0.043
QTARKSTGGKAPR [H3 5-17 Q T A Rme K S T G G K A P R],peptide microarray binding signal,"[1]; peptide modifications: H3R8me1, binder concentration: 50 nM",0.00589 ± 0.00021
same,peptide microarray binding signal,"[1]; peptide modifications: H3R8me1, binder concentration: 500 nM",0.00448 ± 0.00015
same,peptide microarray binding signal,"[2]; peptide modifications: H3R8me1, binder concentration: 10 nM",0.0037 ± 7.9e-05
same,peptide microarray binding signal,"[2]; peptide modifications: H3R8me1, binder concentration: 100 nM",0.00262
same,peptide microarray binding signal,[3]; [13],0.0014 ± 0.00011
same,peptide microarray binding signal,[3]; [14],0.00417 ± 0.00061
same,peptide microarray binding signal,[4]; [13],0.00305 ± 0.00038
same,peptide microarray binding signal,[4]; [14],0.00755 ± 0.00014
QTARKSTGGKAPR [H3 5-17 Q T A Rcit Kme3 S T G G K A P R],peptide microarray binding signal,"[1]; peptide modifications: H3R8cit H3K9me3, binder concentration: 50 nM",0.0148 ± 0.00057
same,peptide microarray binding signal,"[1]; peptide modifications: H3R8cit H3K9me3, binder concentration: 500 nM",0.036 ± 0.002
same,peptide microarray binding signal,"[2]; peptide modifications: H3R8cit H3K9me3, binder concentration: 10 nM",0.0937 ± 0.0048
same,peptide microarray binding signal,"[2]; peptide modifications: H3R8cit H3K9me3, binder concentration: 100 nM",0.102 ± 0.013
same,peptide microarray binding signal,[3]; [15],0.453 ± 0.025
same,peptide microarray binding signal,[3]; [16],0.334 ± 0.09
same,peptide microarray binding signal,[4]; [15],1 ± 0.068
same,peptide microarray binding signal,[4]; [16],0.952 ± 0.059
QTARKSTGGKAPR [H3 5-17 Q T A R Kme3 Sph T G G K A P R],peptide microarray binding signal,"[1]; peptide modifications: H3K9me3 H3S10ph, binder concentration: 50 nM",0.005862 ± 5.4e-05
same,peptide microarray binding signal,"[1]; peptide modifications: H3K9me3 H3S10ph, binder concentration: 500 nM",0.0171 ± 0.00064
same,peptide microarray binding signal,"[2]; peptide modifications: H3K9me3 H3S10ph, binder concentration: 10 nM",0.00358 ± 0.00073
same,peptide microarray binding signal,"[2]; peptide modifications: H3K9me3 H3S10ph, binder concentration: 100 nM",0.0227 ± 0.0053
same,peptide microarray binding signal,[3]; [17],0.00466 ± 0.0006
same,peptide microarray binding signal,[3]; [18],0.00913 ± 0.0042
same,peptide microarray binding signal,[4]; [17],0.362 ± 0.11
same,peptide microarray binding signal,[4]; [18],0.273 ± 0.078
QTARKSTGGKAPR [H3 5-17 Q T A R Kme3 S T G G Kme3 A P R],peptide microarray binding signal,"[1]; peptide modifications: H3K9me3 H3K14me3, binder concentration: 50 nM",0.00721 ± 0.00063
same,peptide microarray binding signal,"[1]; peptide modifications: H3K9me3 H3K14me3, binder concentration: 500 nM",0.00614 ± 0.00023
same,peptide microarray binding signal,"[2]; peptide modifications: H3K9me3 H3K14me3, binder concentration: 10 nM",0.00549 ± 0.00022
same,peptide microarray binding signal,"[2]; peptide modifications: H3K9me3 H3K14me3, binder concentration: 100 nM",0.00609 ± 0.00036
same,peptide microarray binding signal,[3]; [19],0.0344 ± 0.0088
same,peptide microarray binding signal,[3]; [20],0.0374 ± 0.015
same,peptide microarray binding signal,[4]; [19],0.241 ± 0.054
same,peptide microarray binding signal,[4]; [20],0.261 ± 0.13
QTARKSTGGKAPR [H3 5-17 Q T A R Kme3 S T G G Kme2 A P R],peptide microarray binding signal,"[1]; peptide modifications: H3K9me3 H3K14me2, binder concentration: 50 nM",0.0125 ± 0.00061
same,peptide microarray binding signal,"[1]; peptide modifications: H3K9me3 H3K14me2, binder concentration: 500 nM",0.0226 ± 0.0018
same,peptide microarray binding signal,"[2]; peptide modifications: H3K9me3 H3K14me2, binder concentration: 10 nM",0.0179 ± 0.0015
same,peptide microarray binding signal,"[2]; peptide modifications: H3K9me3 H3K14me2, binder concentration: 100 nM",0.0366 ± 0.016
same,peptide microarray binding signal,[3]; [21],0.117 ± 0.017
same,peptide microarray binding signal,[3]; [22],0.082 ± 0.012
same,peptide microarray binding signal,[4]; [21],0.869 ± 0.044
same,peptide microarray binding signal,[4]; [22],1 ± 0.084
QTARKSTGGKAPR [H3 5-17 Q T A Rcit Kme S T G G K A P R],peptide microarray binding signal,"[1]; peptide modifications: H3R8cit H3K9me1, binder concentration: 50 nM",0.00686 ± 0.00018
same,peptide microarray binding signal,"[1]; peptide modifications: H3R8cit H3K9me1, binder concentration: 500 nM",0.0113 ± 0.00044
same,peptide microarray binding signal,"[2]; peptide modifications: H3R8cit H3K9me1, binder concentration: 10 nM",0.0186 ± 0.0018
same,peptide microarray binding signal,"[2]; peptide modifications: H3R8cit H3K9me1, binder concentration: 100 nM",0.0317 ± 0.0022
same,peptide microarray binding signal,[3]; [23],0.00427 ± 0.00041
same,peptide microarray binding signal,[3]; [24],0.00394 ± 6.2e-05
same,peptide microarray binding signal,[4]; [23],0.00462 ± 0.00021
same,peptide microarray binding signal,[4]; [24],0.00311 ± 7e-05
